Assay [1] deals with Tyrosine-protein kinase ABL1 (Homo sapiens), P00519 [T315I]. Particulars: at 1 µM.
In assay [2] the test system is Tyrosine-protein kinase ABL1 (Homo sapiens), P00519 [Y253F]. Conditions: at 0.1 µM.
For assay [3] the test system is unchanged. Particulars: at 1 µM.
For assay [4], the target named is Tyrosine-protein kinase ABL1 (Homo sapiens) (UniProt P00519). Conditions: at 0.1 µM.
The target is the same in assay [5]. Particulars: at 1 µM.
The target in assay [6] is ALK tyrosine kinase receptor (Homo sapiens) (UniProt Q9UM73). Particulars: at 0.1 µM.
Assay [7] shares this target. Conditions: at 1 µM.
Assay [8] has as its target Tyrosine-protein kinase ABL2 (Homo sapiens) (UniProt P42684). Conditions: at 0.1 µM.
The target is the same in assay [9]. Conditions: at 1 µM.
Assay [10] addresses Tyrosine-protein kinase receptor UFO (Homo sapiens) (UniProt P30530). Particulars: at 0.1 µM.

The text below walks through data of ChEMBL document CHEMBL1961873, “Compounds: GSK PKIS; Assays: Nanosyn kinase panel” (2012).

One may read the inhibition as the change of the read-out against control, counted positive when it falls.

Tyrosine-protein kinase receptor UFO (Homo sapiens), sequence (P30530 whole entry): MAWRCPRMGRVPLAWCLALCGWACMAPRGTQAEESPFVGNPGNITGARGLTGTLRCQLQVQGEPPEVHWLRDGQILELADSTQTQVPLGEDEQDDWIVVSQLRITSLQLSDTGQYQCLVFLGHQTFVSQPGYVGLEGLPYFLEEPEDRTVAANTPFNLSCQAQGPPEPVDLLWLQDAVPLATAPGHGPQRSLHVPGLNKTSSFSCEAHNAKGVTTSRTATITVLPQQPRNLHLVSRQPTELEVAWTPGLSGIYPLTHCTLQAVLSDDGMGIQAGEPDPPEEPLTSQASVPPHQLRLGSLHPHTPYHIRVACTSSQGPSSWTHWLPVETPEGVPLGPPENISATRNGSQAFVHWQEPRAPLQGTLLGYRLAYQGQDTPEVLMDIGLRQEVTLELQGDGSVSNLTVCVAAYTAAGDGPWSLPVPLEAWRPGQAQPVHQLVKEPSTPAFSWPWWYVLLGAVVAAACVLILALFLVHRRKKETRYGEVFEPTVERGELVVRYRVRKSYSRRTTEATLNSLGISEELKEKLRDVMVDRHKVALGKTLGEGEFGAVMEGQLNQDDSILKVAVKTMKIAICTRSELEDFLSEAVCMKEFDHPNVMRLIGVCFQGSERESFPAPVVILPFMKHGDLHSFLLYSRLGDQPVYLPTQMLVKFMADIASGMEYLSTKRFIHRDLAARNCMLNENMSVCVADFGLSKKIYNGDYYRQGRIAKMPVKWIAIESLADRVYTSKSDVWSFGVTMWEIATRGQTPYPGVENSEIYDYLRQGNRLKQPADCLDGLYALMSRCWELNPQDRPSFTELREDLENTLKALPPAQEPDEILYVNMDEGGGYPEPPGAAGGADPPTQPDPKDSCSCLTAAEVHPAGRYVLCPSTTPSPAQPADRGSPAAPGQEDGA
Tyrosine-protein kinase ABL2 (Homo sapiens), sequence (P42684 whole entry): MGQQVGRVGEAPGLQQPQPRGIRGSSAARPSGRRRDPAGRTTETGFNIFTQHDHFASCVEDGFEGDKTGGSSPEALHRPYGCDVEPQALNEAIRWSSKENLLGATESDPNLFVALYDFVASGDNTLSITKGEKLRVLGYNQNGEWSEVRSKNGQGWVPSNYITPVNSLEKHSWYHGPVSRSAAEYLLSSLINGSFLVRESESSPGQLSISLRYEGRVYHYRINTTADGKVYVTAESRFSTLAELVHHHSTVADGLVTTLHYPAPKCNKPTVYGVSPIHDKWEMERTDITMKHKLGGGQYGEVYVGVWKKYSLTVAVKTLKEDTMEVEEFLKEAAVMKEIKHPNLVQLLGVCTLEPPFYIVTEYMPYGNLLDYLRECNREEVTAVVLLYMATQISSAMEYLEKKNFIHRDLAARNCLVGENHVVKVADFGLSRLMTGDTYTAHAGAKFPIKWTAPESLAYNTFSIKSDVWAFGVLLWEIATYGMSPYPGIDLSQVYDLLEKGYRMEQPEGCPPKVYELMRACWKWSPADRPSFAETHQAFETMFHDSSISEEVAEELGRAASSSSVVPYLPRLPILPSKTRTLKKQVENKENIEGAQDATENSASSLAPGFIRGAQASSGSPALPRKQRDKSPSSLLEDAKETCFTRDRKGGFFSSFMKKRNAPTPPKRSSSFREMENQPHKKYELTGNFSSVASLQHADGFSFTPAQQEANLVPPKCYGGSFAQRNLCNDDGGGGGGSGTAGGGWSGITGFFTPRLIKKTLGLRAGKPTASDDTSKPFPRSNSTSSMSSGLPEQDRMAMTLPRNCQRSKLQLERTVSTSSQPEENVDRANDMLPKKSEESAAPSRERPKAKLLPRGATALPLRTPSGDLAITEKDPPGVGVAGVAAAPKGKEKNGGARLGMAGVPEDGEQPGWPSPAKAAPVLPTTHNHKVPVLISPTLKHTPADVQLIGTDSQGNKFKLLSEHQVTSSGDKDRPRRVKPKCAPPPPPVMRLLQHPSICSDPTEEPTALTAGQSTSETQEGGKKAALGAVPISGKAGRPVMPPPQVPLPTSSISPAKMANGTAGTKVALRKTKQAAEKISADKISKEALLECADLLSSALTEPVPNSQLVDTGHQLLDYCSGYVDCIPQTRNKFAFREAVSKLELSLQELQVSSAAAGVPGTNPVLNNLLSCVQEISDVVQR
ALK tyrosine kinase receptor (Homo sapiens), sequence (Q9UM73 19-1620 limits assumed): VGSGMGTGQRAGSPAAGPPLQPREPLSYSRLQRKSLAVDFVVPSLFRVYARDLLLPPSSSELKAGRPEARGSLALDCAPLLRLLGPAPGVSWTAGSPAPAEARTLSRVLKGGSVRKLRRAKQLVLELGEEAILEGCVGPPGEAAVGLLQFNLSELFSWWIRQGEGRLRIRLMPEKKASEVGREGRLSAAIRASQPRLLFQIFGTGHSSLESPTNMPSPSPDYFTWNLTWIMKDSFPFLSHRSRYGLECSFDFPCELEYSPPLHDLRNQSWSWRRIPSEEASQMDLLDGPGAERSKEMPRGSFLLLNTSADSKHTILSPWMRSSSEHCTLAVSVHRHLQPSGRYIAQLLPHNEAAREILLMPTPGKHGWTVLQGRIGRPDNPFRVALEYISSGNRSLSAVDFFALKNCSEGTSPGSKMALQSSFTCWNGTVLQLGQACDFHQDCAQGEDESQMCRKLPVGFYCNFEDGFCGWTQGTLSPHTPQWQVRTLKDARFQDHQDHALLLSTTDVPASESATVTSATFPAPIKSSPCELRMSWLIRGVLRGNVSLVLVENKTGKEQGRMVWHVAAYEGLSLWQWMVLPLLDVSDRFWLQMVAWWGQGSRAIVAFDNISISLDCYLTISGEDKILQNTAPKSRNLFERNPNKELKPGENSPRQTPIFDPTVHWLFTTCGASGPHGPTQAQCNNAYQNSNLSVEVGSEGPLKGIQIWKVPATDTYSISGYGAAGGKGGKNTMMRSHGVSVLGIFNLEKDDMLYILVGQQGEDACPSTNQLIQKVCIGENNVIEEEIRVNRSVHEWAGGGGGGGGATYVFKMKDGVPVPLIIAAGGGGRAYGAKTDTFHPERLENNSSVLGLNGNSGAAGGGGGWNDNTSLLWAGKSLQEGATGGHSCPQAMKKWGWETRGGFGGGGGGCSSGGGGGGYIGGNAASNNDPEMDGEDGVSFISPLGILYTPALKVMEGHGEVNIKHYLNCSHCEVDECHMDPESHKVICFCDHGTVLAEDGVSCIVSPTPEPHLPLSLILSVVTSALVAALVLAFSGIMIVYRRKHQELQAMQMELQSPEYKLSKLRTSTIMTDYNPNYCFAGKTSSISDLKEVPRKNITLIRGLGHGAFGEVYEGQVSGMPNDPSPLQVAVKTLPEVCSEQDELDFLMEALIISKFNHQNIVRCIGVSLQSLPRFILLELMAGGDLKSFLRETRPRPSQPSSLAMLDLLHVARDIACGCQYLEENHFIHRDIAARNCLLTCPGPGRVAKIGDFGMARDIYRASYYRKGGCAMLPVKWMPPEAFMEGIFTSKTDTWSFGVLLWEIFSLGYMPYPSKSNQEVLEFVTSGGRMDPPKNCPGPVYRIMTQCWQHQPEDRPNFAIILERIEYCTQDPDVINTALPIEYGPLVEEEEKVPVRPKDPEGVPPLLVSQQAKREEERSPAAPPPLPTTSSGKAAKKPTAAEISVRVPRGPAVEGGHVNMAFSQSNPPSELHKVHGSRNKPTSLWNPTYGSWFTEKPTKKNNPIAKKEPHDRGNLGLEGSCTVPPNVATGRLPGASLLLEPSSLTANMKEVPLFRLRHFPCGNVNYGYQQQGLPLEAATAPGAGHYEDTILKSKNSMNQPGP

For the molecule `CCC(=O)Nc1ccc(C)c(-c2ccc(C(=O)NCC3CC3)cc2)c1`, the inhibition in assay [1] worked out at 3.61%; in [2], 2.81%; in assay [3], 3.14%; in [4], 2.28%; in assay [5], 2.9%; in assay [6], 1.63%. Moreover, the inhibition is 2.14% in [7], 0.38% in [8], 3.75% in assay [9] and -4.46% in assay [10].
On to `COc1cccc(/C=N/Nc2ncnc3c2cnn3-c2cccc(OC)c2)c1`, for which the inhibition in assay [1] worked out at 10.4%; in [2], 11.1%; in assay [3] it was 49.7%; in [4], 6.38%; in assay [5], 27.4%; in assay [6] it was 1.22%. Also, the inhibition was 2.63% in assay [7], 2.78% in assay [8], 15.2% in [9] and -6.24% in assay [10].
Take `Fc1ccc(-c2ncn(C3CCNCC3)c2-c2ccnc(Oc3ccc4c(c3)OCO4)n2)cc1`: the inhibition in assay [1] is 3.48%; in assay [2] it was 4.71%; in assay [3] it was 4.75%; in [4], 5.17%; in assay [5], 9.1%; in assay [6], 4.91%. Moreover, the inhibition in assay [7] is 6.26%; in assay [8], 5.06%; in assay [9], 9%; in [10], -7.21%.
Turning to `CN1CCN(CCCNc2nc3ccc(Oc4ccc(NC(=O)Nc5cc(C(F)(F)F)ccc5F)cc4)cc3[nH]2)CC1`, the inhibition in assay [1] is 32%; in assay [2], 4.8%; in [3], 10.8%; in assay [4], -0.51%; in assay [5] it was 13.6%; in assay [6], -3.93%. Also, the inhibition was 0.57% in assay [7], -0.15% in [8], 15.4% in [9] and 0.85% in [10].
For the molecule `C#Cc1cccc(Nc2ncnc3ccc(OCCCCNCCS(C)(=O)=O)cc23)c1`, the inhibition in assay [1] came out at 19.4%; in assay [2], 8.28%; in assay [3], 24.9%; in assay [4] it was 8.05%; in [5] it was 26.8%; in assay [6], 3.38%. Further, the inhibition in assay [7] was 31.9%; in assay [8], 5.87%; in assay [9], 14.8%; in [10] it was -8.14%.
For the molecule `COC(=O)Nc1nc2ccc(Sc3ccc(NC(=O)Nc4cc(C(F)(F)F)ccc4F)cc3)cc2[nH]1`, the inhibition came to 72.3% in assay [1]; 3.61% in assay [2]; 31.3% in [3]; 3.45% in assay [4]; 33% in assay [5]; 1.12% in assay [6]. Besides, the inhibition in assay [7] was determined as 2.57%; in [8], 11.8%; in assay [9], 58.9%; in assay [10] it was 1.61%.
Consider `Fc1ccc(-c2ncn(C3CCNCC3)c2-c2ccnc(Oc3ccc(Oc4ccccc4)cc3)n2)cc1`, for which the inhibition in assay [1] worked out at 1.98%; in [2], 1.99%; in [3], 2.86%; in assay [4], 3.87%; in assay [5] it was 2.97%; in [6] it was 4.84%. The inhibition in assay [7] is 4.48%; in assay [8], 2.96%; in assay [9], 3.58%; in assay [10], -7.4%.
On to `NS(=O)(=O)c1ccc(N/N=C2\C(=O)Nc3ccc(C(=O)NCCCn4ccnc4)cc32)cc1`, for which the inhibition was 14.2% in assay [1]; 5.66% in assay [2]; 15.5% in [3]; 2.77% in assay [4]; 13.3% in [5]; 3.7% in [6]. For the same molecule, the inhibition in [7] is 11.1%; in [8], 4.28%; in assay [9] it was 9.85%; in assay [10], -2.66%.
For `c1ccc(-c2n[nH]cc2-c2ccnc(-c3ccc(OCCN4CCOCC4)cc3)c2)nc1`, the inhibition was 1.83% in assay [1]; 13.5% in assay [2]; 57.1% in [3]; 18.2% in assay [4]; 70% in [5]; -2.58% in [6]. Moreover, the inhibition in [7] is 3.94%; in [8] it was 5.43%; in [9], 34.1%; in assay [10], 8.29%.
Turning to `Cc1ccc(C(=O)NC2CCC2)cc1-c1ccc(C(=O)NCC2CC2)cc1`, the inhibition is -1.77% in assay [1]; 2.23% in assay [2]; 0.38% in [3]; 3.73% in assay [4]; 5.96% in [5]; 2.79% in assay [6]. Moreover, the inhibition was 3.48% in assay [7], 3.15% in [8], 0.48% in assay [9] and -4.44% in assay [10].
`COc1cc(C)c(N(C)C(=O)CN(C)C)cc1Nc1nc(Nc2cccc(F)c2C(N)=O)c2cc[nH]c2n1`: the inhibition was -0.05% in [1]; 2.02% in assay [2]; 1.33% in assay [3]; 0.32% in assay [4]; 0.22% in assay [5]; 22.4% in [6]. The inhibition in [7] is 69.9%; in assay [8], -2.32%; in assay [9] it was -3.83%; in assay [10], -0.45%.
Turning to `CCN(CC)Cc1ccc(Nc2nccc(-c3cnn4ncccc34)n2)cc1`, the inhibition turned out to be 47.4% in assay [1]; 8.38% in [2]; 39.5% in assay [3]; 6.1% in assay [4]; 29.5% in assay [5]; 2.57% in [6]. For the same molecule, the inhibition is 24.4% in assay [7], 1.47% in [8], 22.2% in assay [9] and -3.64% in [10].
For the molecule `COc1cc(Nc2ncc3c(C)nc(-c4cccc(Oc5ccccc5)c4)n3n2)cc(OC)c1OC`, the inhibition in [1] was 3.35%; in assay [2], 4.25%; in assay [3], 2.77%; in assay [4], 2.33%; in assay [5], 3.84%; in assay [6], 1.5%. Also, the inhibition in assay [7] stood at 12.7%; in [8] it was 2.57%; in assay [9] it was 0.57%; in [10], 0.02%.
In the case of `CS(=O)(=O)CCNCc1cc(-c2cc3c(Nc4ccc(OCc5cccc(F)c5)c(Cl)c4)ncnc3s2)cs1`, the inhibition in [1] was 4.55%; in [2] it was 2.36%; in [3] it was 4.31%; in assay [4], 3.45%; in assay [5] it was 6.21%; in assay [6] it was 2.96%. Further, the inhibition in assay [7] is 4.5%; in assay [8], 2.95%; in [9] it was 6.38%; in assay [10] it was -7.56%.
As to `O=C(Nc1n[nH]c2nc(-c3ccco3)ccc12)C1CC1`, the inhibition in [1] is 12.8%; in assay [2] it was 4.47%; in assay [3], 7.45%; in assay [4] it was 3.94%; in [5], 14%; in assay [6], 1.35%. Further, the inhibition in [7] was found to be 2.65%; in [8], 4.39%; in [9], 6.13%; in assay [10] it was 2.04%.
For `O=C(Nc1ccc(Oc2ccc3[nH]c(NC(=O)c4ccccc4)nc3c2)cc1)Nc1cc(C(F)(F)F)ccc1F`, the inhibition in assay [1] turned out to be 83%; in [2] it was 10.8%; in assay [3] it was 51.8%; in [4], 16.2%; in assay [5], 62.3%; in assay [6], 3.09%. Also, the inhibition is 6.42% in assay [7], 25.1% in assay [8], 65.9% in [9] and -3.01% in assay [10].
As to `c1ccc(Oc2ccc(Nc3ncc(-c4ccccc4)o3)cc2)cc1`, the inhibition in assay [1] worked out at 1.01%; in assay [2] it was 1.56%; in assay [3], 3.65%; in [4], 2.29%; in assay [5] it was 7.18%; in assay [6], 0.41%. The inhibition in assay [7] is 2.22%; in assay [8], 1.49%; in assay [9], 1.49%; in assay [10], -1.17%.
